Experimental data published in PubChem BioAssay (NCI).
About 79,000 compounds went through this panel and 15% of them were active in at least one assay; those are over-represented in the sample as a whole. Rule as the data show it: active = growth inhibition above about 70%; inactive = the rest.

Experiments:
[1] = NCI Yeast Anticancer Drug Screen. Data for the rad50 strain (AID 155);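 also: 0% = growth of vehicle-only cultures of the same strain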; settings: S. cerevisiae rad50 strain growth inhibition; at 50.0 µM; stronger effect = higher value
Procedure, shortened: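 Cells are treated with compound, grown, and their growth is then scored against vehicle-only cultures of the same repair-deficient yeast strain.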

[2] = NCI Yeast Anticancer Drug Screen. Data for the mec2-1 strain (AID 157); settings: S. cerevisiae mec2-1 strain, at 50.0 µM, stronger effect = higher value
Procedure, shortened: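 Strain: mec2-1 (DNA repair/cell cycle alteration). Compound exposure, then growth measured; inhibition expressed relative to vehicle.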

[3] = NCI Yeast Anticancer Drug Screen. Data for the sgs1 mgt1 strain (AID 161);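 also: 0% = growth of cultures given vehicle only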; settings: S. cerevisiae sgs1 mgt1 strain, at 50.0 µM, stronger effect = higher value
Procedure, shortened: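 Read-out: growth inhibition vs vehicle controls. Cells: mutant yeast strain deficient in DNA damage repair.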

[4] = NCI Yeast Anticancer Drug Screen. Data for the cln2 rad14 strain (AID 165);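 also: 0% = growth equal to vehicle treated cultures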; settings: S. cerevisiae cln2 rad14 strain, at 50.0 µM, stronger effect = higher value
Procedure, shortened: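 Compounds are applied to the cln2 rad14 yeast strain, and growth is then compared with that of vehicle-treated cultures to give inhibition.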

[5] = NCI Yeast Anticancer Drug Screen. Data for the bub3 strain (AID 167); settings: S. cerevisiae bub3 mutant strain, at 50.0 µM, stronger effect = higher value
Procedure, shortened: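 Part of a panel of yeast mutants defective in DNA damage repair or cell cycle regulation. Each strain is grown with compound, and inhibition is calculated relative to solvent-treated cultures.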

[6] = NCI Yeast Anticancer Drug Screen. Data for the mlh1 rad18 strain (AID 175); settings: S. cerevisiae mlh1 rad18 strain growth inhibition; at 50.0 µM; stronger effect = higher value
Procedure, shortened: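 Read-out is yeast growth inhibition, calculated against vehicle-only controls. The compound was applied to a strain engineered with DNA damage repair alterations.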

Measured: growth inhibition

COc1ccc2c(c1)C(=O)N1CCOC1C2C(=O)O (stereo not drawn)
inactive: [1] 0.1% | [2] -31.8% | [3] -9.5% | [4] 11.3% | [5] -0.8% | [6] -30.3%

O=C1C(c2ccccc2)=C(c2ccccc2)c2ccccc21
inactive: [1] -8.2% | [2] 19.6% | [3] 21% | [4] -18.4% | [5] 32% | [6] 14.4%

CCCCOc1n[nH]c(=O)c2ccccc12
inactive: [1] -2.4% | [2] -13% | [3] -3.65% | [4] -25.4% | [5] -7.9% | [6] 8.6%

Cc1ccc(S(=O)(=O)NN=C2CCS(=O)CC2)cc1 (stereo not drawn)
inactive: [1] -19.6% | [2] 10.7% | [3] 7.6% | [4] -32.4% | [5] -10.5% | [6] -28.5%

O=C(Nc1ccc(Br)cc1)C(=O)C(C(=O)c1ccc(Cl)c(Cl)c1)C1OC(=O)c2ccccc21 (stereo not drawn)
inactive: [1] 59.1% | [2] 42.5% | [3] 36.6% | [4] 64.5% | [5] 47.3% | [6] 36.7%

COc1cccc(/C=C2\C(=O)N(C(=O)c3ccc(NC(C)=O)cc3)N=C2C)c1
inactive: [1] -43.9% | [2] -25.8% | [3] -57% | [4] -17.2% | [5] -38% | [6] -40.1%

O=C(/C=C/c1ccc(O)cc1)OCC1OC(Oc2cc(O)c3c(c2)OC(c2ccc(O)cc2)CC3=O)C(O)C(O)C1O (stereo not drawn)
inactive: [1] 9.35% | [2] -7.45% | [3] 9.6% | [4] -16.1% | [5] 14.3% | [6] 5.1%

CCOC(=O)CCC(Cl)(Cl)Cl
inactive: [1] 14% | [2] -9.95% | [3] -1.45% | [4] -39% | [5] -7.85% | [6] 9.2%

O=C(O)/C(Cc1ccc([N+](=O)[O-])cc1)=N\O
inactive: [1] -4.2% | [2] 6.85% | [3] -25.4% | [4] -16.6% | [5] 17.4% | [6] -2.8%

Cc1c(O)cccc1C(=O)C[n+]1ccccc1
inactive: [1] 3.85% | [2] -8% | [3] 10.8% | [4] -24.9% | [5] -6.9% | [6] 1.25%

O=C(O)c1c(Br)c(Br)c(Br)c(Br)c1C(=O)Nc1ccc(Br)cc1
inactive: [1] 2.25% | [2] -1.3% | [3] 5.8% | [4] -8.6% | [5] 2.75% | [6] 33.2%

C=CCc1cc(OC)ccc1O
inactive: [1] 22.3% | [2] 36.8% | [3] 30.8% | [4] -3% | [5] 22.3% | [6] 19.6%

C=C[C@]1(O)CCC[C@]2(C)C(=O)CCC12C (stereo partly drawn)
inactive: [1] -2.8% | [2] -21.9% | [3] -19.2% | [4] 10.8% | [5] -22.2% | [6] -31.9%

C[N+]1(CCc2ccccc2)CCOCC1
inactive: [1] -13.6% | [2] 3.9% | [3] 0.8% | [4] -38% | [5] 1.5% | [6] 2.8%

Cc1ccc(S(=O)(=O)NCC(=O)OCc2ccccc2)cc1
inactive: [1] 4.15% | [2] 3.4% | [3] 1.2% | [4] -0.55% | [5] 12.4% | [6] 7.8%

COc1ccc(C(=O)C(CN(C)C)CN(C)C)cc1OC
inactive: [1] 30.6% | [2] 9.55% | [3] -14.1% | [4] -5.9% | [5] -11.7% | [6] -18.4%

O=C1OCCCC1(Cc1ccccc1)Cc1ccccc1
inactive: [1] 44.6% | [2] -7.7% | [3] 37.4% | [4] -16.1% | [5] 39.6% | [6] 16.5%

N#CCCn1c(CCC(=O)Nc2ccc(Cl)cc2Cl)n[nH]c1=S
inactive: [1] -8.4% | [2] 0.65% | [3] -6.05% | [4] 13.6% | [5] 1.7% | [6] 2.45%

O=C(NO)/C(CC(=O)c1ccc(O)cc1O)=N\O
inactive: [1] 4.05% | [2] -5.5% | [3] -8.65% | [4] -0.7% | [5] -11.2% | [6] 16.9%

CN(C=O)c1ccc(C(=O)O)cc1
inactive: [1] 4.35% | [2] 11.9% | [3] -6.25% | [4] 2% | [5] 17.6% | [6] 10.6%

Cc1ccc(S(=O)(=O)N(C)C)cc1NC1=NCCO1
inactive: [1] -2.55% | [2] 5.75% | [3] 7.85% | [4] -40.4% | [5] -1% | [6] -2.6%

Nc1cc(F)cc(C(F)(F)F)c1F
inactive: [1] 13.5% | [2] -32.3% | [3] -4.3% | [4] -12.2% | [5] -5.35% | [6] 18.6%

CCN(CC)c1ccc(N=C2C=C(C(=O)Nc3ccccc3)C(=O)c3ccccc32)cc1
inactive: [1] -10.9% | [2] -40.3% | [3] -14.4% | [4] 6.25% | [5] -3.9% | [6] -21.4%

CCOC(=O)c1cnc2cc3c(cc2c1Nc1cccc(C)c1C)OCO3
inactive: [1] -9.9% | [2] -7.35% | [3] -16.4% | [4] -13% | [5] 3.5% | [6] -6.6%

CCN(CC)CCn1[nH]c2c3ccc(=O)cc3sc3c(NCCN)ccc1c32
inactive: [1] 13.3% | [2] -3.35% | [3] -12.7% | [4] -5.55% | [5] 2.5% | [6] -2.4%

O=c1[nH]c(=O)n(C2OC(CO)C(O)C2O)cc1OCCCc1ccccc1 (stereo not drawn)
inactive: [1] -23.1% | [2] -1.8% | [3] 16.4% | [4] 31.2% | [5] -5.45% | [6] 8.75%

C=CCNC(=S)/N=C/C(C(=O)Nc1ccc(Cl)cc1)=C(\C)O
inactive: [1] -34.1% | [2] -10.1% | [3] -30.2% | [4] 6.6% | [5] -16.8% | [6] -12.8%

CCOc1ccc(NS(=O)(=O)c2ccc(F)cc2)cc1
inactive: [1] -27.4% | [2] -21.3% | [3] -26.9% | [4] -6.2% | [5] -24.1% | [6] 3.05%

CC(C)N(C(C)C)C1C=CC(N(C(C)C)C(C)C)CC1 (stereo not drawn)
inactive: [1] 5% | [2] -15.9% | [3] 2.3% | [4] -33.6% | [5] -7.3% | [6] -0.35%

[O-]/[N+]1=[N+](\[O-])c2ccccc2COCc2ccccc21
inactive: [1] -5.2% | [2] -12.3% | [3] -12.4% | [4] -44.5% | [5] -8.1% | [6] -14.2%

CN(C)CCC(C(=O)C(C)(C)C)c1ccccn1 (stereo not drawn)
inactive: [1] -7.2% | [2] -9.2% | [3] -5.65% | [4] -19.4% | [5] -16.9% | [6] -0.6%

O=C(O)C(Oc1ccc(Cl)cc1Cl)C(Oc1ccc(Cl)cc1Cl)C(=O)O (stereo not drawn)
inactive: [1] -3.95% | [2] -4.1% | [3] -9.95% | [4] -15.5% | [5] 1.75% | [6] 3.75%

NC(=O)c1nnc2ccc(F)cc2c1N
inactive: [1] -35.2% | [2] -37% | [3] -23.2% | [4] -2.55% | [5] -9.35% | [6] -27.2%

CC(=O)C(C)(C)Cc1cc(C(C)(C)CC=O)on1
inactive: [1] -2.25% | [2] -0.8% | [3] -12.4% | [4] 5.35% | [5] 29.1% | [6] 4.95%

O=C1C=C/C(=N/c2ccc(O)o2)c2ccccc21
inactive: [1] 36.8% | [2] 52.3% | [3] 20.1% | [4] 8.4% | [5] 17.8% | [6] 60%

O=C(c1ccc(Cl)cc1)c1ccc(OCCSCCCCCCCCCCSCCOc2ccc(C(=O)c3ccc(Cl)cc3)cc2)cc1
inactive: [1] -43.1% | [2] -27.7% | [3] -35.1% | [4] -9.4% | [5] -38.6% | [6] -30.9%

CC(=O)OC(c1ccc2c(c1)OCO2)C(C)(C)C (stereo not drawn)
inactive: [1] 17% | [2] 14.9% | [3] -7.3% | [4] -33.5% | [5] 8.7% | [6] 7.9%

CC(C)c1ccc(C(O)C2CC2)cc1 (stereo not drawn)
inactive: [1] -14.3% | [2] -40.8% | [3] -15.2% | [4] 3.05% | [5] -19.6% | [6] -11.6%
